Rows were chosen to be rich in hits. Some 1.7% of all compounds tested hit in one or more screens of this group.
GLP1R cytotox = cytotoxicity counter-screen for GLP-1 receptor inverse agonists; HEK293 cAMP-luciferase reporter cells, luminescence, 24 h; Potency, µM (doses to about 38.3 µM), for inactives: top-dose activity change, negative = inhibition, most hits filed as inhibitors; 410,000 compounds, 0.13% hits;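 further: loss of luciferase light is scored as toxicity; potency means the concentration at half of the fitted maximal effect; on the % scale 0 is the no-effect control and ±100 the full control effect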
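Step one: seed cells (200 cells/uL, DMEM with 10% Nu serum, 1% pen-strep). Step two: 12-hour incubation at 37 deg C. Step three: pin 23 nL compound, incubate 24 hr. Step four: add luciferase reagent, read luminescence 12 min later.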
PTHR1 ag = PTHR1 (human) receptor agonism; Q03431; HEK293 GP2 PTHR1 cells, GloSensor cAMP luminescence, 1 h; Potency, µM (highest dose often 115 µM), without a hit: at the highest dose activation, actives largely listed as activators; 410,000 compounds, 0.075% hits; AID 743266; further: potency means the concentration at half of the fitted maximal effect; nearly all actives have a fitted effect of over 55% in size
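HEK-293-derived GP2 cells expressing PTHR1 and a GloSensor cAMP reporter, 3,000/well, plated overnight, given luciferin plus IBMX (each 0.5 mM as added) for 1 h at 37 °C, then compound for 1 h at 37 °C. Luminescence was read after 15 min at room temperature.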
GLP1R ag = GLP-1 receptor (human) agonism | P43220 | 380,000 compounds, 0.007% hits | Potency, µM (highest dose often 45.6 µM), for the others: at the top dose activation, hits mostly activators | HEK293 GLP-1R CRE-luciferase, luminescence, 4-6 h; cells express a hypersensitive GLP-1R form; further: potency means the concentration at half of the fitted maximal effect; % of control where 0% means no effect
Target sequence (P43220 whole entry, looked up): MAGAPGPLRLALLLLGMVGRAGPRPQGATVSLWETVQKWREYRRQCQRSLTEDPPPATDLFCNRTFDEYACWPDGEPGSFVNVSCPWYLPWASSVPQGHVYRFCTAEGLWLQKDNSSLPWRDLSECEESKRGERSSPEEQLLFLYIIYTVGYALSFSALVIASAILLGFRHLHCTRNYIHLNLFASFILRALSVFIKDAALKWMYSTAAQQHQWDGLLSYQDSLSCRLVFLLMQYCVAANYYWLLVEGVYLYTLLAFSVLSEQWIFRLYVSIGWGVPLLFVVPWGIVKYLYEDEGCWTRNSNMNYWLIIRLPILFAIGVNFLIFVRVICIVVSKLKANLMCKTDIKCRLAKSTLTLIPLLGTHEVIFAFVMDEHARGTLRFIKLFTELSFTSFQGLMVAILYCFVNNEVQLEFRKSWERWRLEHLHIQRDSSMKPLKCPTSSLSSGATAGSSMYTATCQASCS
GLP1R inv ag = acts as inverse agonist at human GLP-1 receptor. 410,000 compounds, 1.6% hits. HEK293 GLP-1R CRE-luciferase, luminescence, 24 h; GLP-1R form is constitutively active. P43220. Potency, µM (doses to about 38.3 µM), inactives show at the highest dose activity change, negative = inhibition, most hits filed as inhibitors. AID 624417; further: potency means the concentration at half of the fitted maximal effect; on the % scale 0 is the no-effect control and ±100 the full control effect; nearly all actives have a fitted effect of over 55% in size
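Readout was luciferase luminescence, measured 12 min after detection reagent at room temperature. Beforehand, GLP-1R reporter HEK293 cells had sat 12 h, then received compounds for 24 hr at 37 deg C.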
LDHA inh = blocks human lactate dehydrogenase A; activity change, % (values are at about 110 or 230 µM); purified LDHA, NADH/diaphorase-resazurin fluorescence; stronger effect = lower value; 480,000 compounds, 0.15% hits; P00338; in the data active means activity change below about -30%; inconclusive means mostly about -25% to -30%;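 further: plate controls were DMSO wells for no effect and wells without enzyme for full effect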
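Enzyme activity of human lactate dehydrogenase 5 (2 nM; 0.06 mM NADH, 0.2 mM pyruvate, 5 min, RT) is measured via a resazurin/diaphorase fluorescence readout of residual NADH.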
mIDH1 inhibitor = blocks human mutant IDH1 R132H enzyme | O75874 | IDH1-R132H enzyme, NADPH consumption, diaphorase/resazurin fluorescence | Potency, µM (titrated, usually from 76.6 µM), for inactives: at the top dose activity change, negative = inhibition, hits mostly inhibitors | 390,000 compounds, 0.093% hits | AID 602179; further: potency means the concentration at half of the fitted maximal effect; on the % scale 0 is the no-effect control and ±100 the full control effect; nearly all actives have a fitted effect of over 65% in size
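IDH1-R132H (0.5 ug/mL dispensed) in pH 7.5 Tris buffer was preincubated 30 min with compound, then given a substrate mix of 0.016 mM NADPH and 2 mM alpha-KG for 80 min at room temperature; remaining NADPH was read by diaphorase/resazurin fluorescence.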
* = called active by the depositor; i = inactive; ? = inconclusive; / = no result given; [ ] = remark or other dose. Unless noted, the call rests on the fitted dose curve; in most records, active means well fitted curve in the direction sought with a large enough effect; inconclusive means small, poorly fitted or top-dose-only effect, or another doubt; inactive means no such curve, though single readings can be large; an effect the other way counts as inactive or inconclusive.

SMILES | GLP1R cytotox | PTHR1 ag | GLP1R ag | GLP1R inv ag | LDHA inh | mIDH1 inhibitor
N#Cc1nc(-c2ccco2)oc1N1CCN(C(c2ccccc2)c2ccccc2)CC1 | -5.0% | -7.2%[57.5 µM] | 3.2% | 10µM* | -14.8 | -1.0%
Cc1ccc(C(C)NC(=S)NCc2ccc(F)cc2)cc1C (stereo unspecified) | -1.2% | i | 4.8% | 8.91µM* | -2.1 | -4.8%
CC(NC(=S)NC1CCCC1)c1ccc(C(C)(C)C)cc1 (stereo unspecified) | / | / | / | / | 11.0 | /
O=[N+]([O-])c1ccc(C(O)C[n+]2ccccc2)cc1 (stereo unspecified) | 0.2% | ? | 2.7% | -8.3% | -30.1* | -2.2%
Cc1ccc(NC(=S)NC(NC(=O)c2ccccc2)C(Cl)(Cl)Cl)c(C)c1 (stereo unspecified) | ? | -1.0% | -23.3% | 3.55µM* | -3.2 | 5.7%
Cc1ccc(NC(=O)CNCCCN2CCOCC2)cc1S(=O)(=O)N1CCCCC1 | -15.6% | -22.0% | 6.5% | ? | -33.0* | -9.3%
Clc1ccc(Cn2c(-c3cccnc3Cl)nc3ccccc32)cc1 | 8.2% | -20.2% | -5.8% | -9.3% | 2.4 | -2.1%
N=c1n(Cc2ccccc2)c2ccccc2n1CC(O)COc1ccc(Cl)cc1Cl (stereo unspecified) | ? | -40.5% | -4.9% | ? | -8.5 | -5.4%
COc1ccccc1Nc1ncnc2c1c(C)c(C)n2CCCN(C)C | 54.9% | -22.1% | 2.2% | 2.24µM* | -7.5 | 8.1%
COc1cc(S(=O)(=O)NCCc2c(C)[nH]c3ccc(C)cc23)ccc1Br | 0.2% | -95.7% | / | 10µM* | -7.8 | 3.0%
CCOc1ccc(C(=O)OCC(=O)NC(N)=O)cc1OCC | / | / | / | / | 4.7 | /
Cc1oc(-c2cccc(Cl)c2)nc1CNC(=O)Nc1ccc(Cl)cc1 | / | / | / | / | 3.8 | /
CNc1c(NC(=O)NC2CCCC2)c(=O)oc2ccccc12 | / | / | / | / | 3.8 | /
C/C(=N\N(c1ccccc1)c1ccccc1)c1ccco1 | 9.3% | -44.0% | -2.6% | 8.91µM* | -2.9 | 10.8%
CC(Oc1ccccc1C(C)C)C(=O)N1CCN(c2ncccn2)CC1 (stereo unspecified) | / | / | / | / | 4.4 | /
Cc1c(C(=O)Nc2ccccc2F)sc2ncnc(N(C)C3CCCCC3)c12 | 0.5% | i | / | -13.1% | -1.4 | /
CC1=NOC(=O)/C1=C\c1ccc(-c2cccc(Cl)c2)o1 | ? | -46.2% | -34.5% | 0.0% | -8.5 | 36.9µM*
Cc1ccc(S(=O)(=O)NC2c3cccc4cccc(c34)C2Sc2nc(C)cc(C)n2)cc1 (stereo unspecified) | 15.9% | -13.5% | 2.4% | 7.08µM* | -1.7 | -1.2%
CCN(CC)C(=S)Nc1c(C)cccc1C | / | / | / | / | 4.7 | /
OC(c1ccc(F)cc1)c1ncc(-c2ccc(Oc3ccccc3)cc2)[nH]1 (stereo unspecified) | -10.8% | i | -6.5% | 10µM* | -7.5 | /
Cc1nc2c(-c3ccc(F)cc3)cnn2c(N)c1-c1ccccc1 | 3.5% | -26.8% | -4.8% | 0.891µM* | 0.6 | 5.4%
CC(C)C1C(c2ccccc2)NC(c2ccccc2)CC1(O)c1ccc(F)cc1 (stereo unspecified) | ? | i | 3.4% | 10µM* | -1.1 | -4.0%
COc1cccc(Cn2nc(SC)c(S(=O)(=O)c3ccccc3)c2N(C(C)=O)C(C)=O)c1 | -2.7% | i | -1.3% | ? | -4.7 | -3.4%
CCCCOP(=O)(OCCCC)C(Nc1ccccc1)c1ccc2c(c1)OCO2 (stereo unspecified) | -8.2% | -11.9% | -31.8% | 7.94µM* | 1.8 | 6.5%
Cc1c(Br)c([N+](=O)[O-])nn1CC(=O)N1CCc2ccccc2C1 | -5.4% | -8.6% | 2.3% | -12.2% | -9.7 | 2.4%
SMILES | GLP1R cytotox | PTHR1 ag | GLP1R ag | GLP1R inv ag | LDHA inh | mIDH1 inhibitor
COc1ncccc1C(=O)NC1CCCc2c1cnn2-c1cc(C)cc(C)c1 (stereo unspecified) | 0.9% | -19.6% | ? | 4.0% | 1.5 | -8.2%
COc1cc(OC)cc(-c2noc(-c3ccc(CSCc4ccccc4F)o3)n2)c1 | / | / | / | / | 2.6 | /
COc1cccc(NC(=O)Nc2c(NC3CCCCC3)c3ccccc3oc2=O)c1 | / | / | / | / | -2.9 | /
Cc1ccc(S(=O)(=O)N(C)C)cc1NC(=S)NC12CC3CC(CC(C3)C1)C2 | -11.1% | -9.3% | 1.5% | ? | -1.3 | 8.6%
CCN(C(=O)C1CCN(c2oc(-c3ccco3)nc2C#N)CC1)c1ccccc1C | / | / | / | / | -9.0 | /
O=C(c1ccc(S(=O)(=O)Cc2cc(F)ccc2F)c([N+](=O)[O-])c1)N1CCCC1 | ? | i | -4.4% | 8.91µM* | 7.0 | 3.0%
CCc1cc(=O)oc2c(C)c(OC(C)C(=O)NCc3ccccn3)ccc12 (stereo unspecified) | / | / | / | / | 0.1 | /
CN(C)CCCN(C(=O)c1ccc2c(c1)CCCC2)c1nc2ccc(F)cc2s1 | ? | -93.5% | -11.2% | 6.5% | -0.3 | 8.6%
CCCCN(C(=O)c1cccc2c(=O)c(C)c(-c3ccccc3)oc12)c1ccccc1 | -16.3% | -7.4% | -5.7% | 10µM* | 1.8 | ?
N#Cc1ccccc1NC(=O)CN1CCN(S(=O)(=O)c2cccs2)CC1 | / | / | / | / | 0.0 | /
Cc1ccc(O)c(N=Nc2nccs2)c1 | ? | -15.0% | 0.8% | 7.08µM* | 4.1 | 0.6%
Oc1ccc(-c2nc3ccccc3nc2-c2ccccc2)cc1 | -29.7% | -94.5% | 24.2% | 3.98µM* | -1.1 | -10.4%
O=C(NCc1ccc(Cl)cc1)C(=O)Nc1cccc(O)c1 | / | / | / | / | -22.2 | /
Cc1ccccc1CN1CCc2c(OCC(=O)N3CCCc4ccccc43)cccc2C1=O | -16.2% | -36.5% | -3.3% | 10µM* | -4.5 | -9.2%
COc1ccc2ccccc2c1-c1sc(Nc2ccccc2)n[n+]1-c1ccc(F)cc1 | 5.01µM* | -26.3% | -2.4% | ? | -7.9 | 18.6%
CCSc1ccccc1C(=O)NC(C)C | / | / | / | / | -1.4 | /
CC1CCC2(CC1)NC(=O)N(Cc1cccc(C(F)(F)F)c1)C2=O (stereo unspecified) | 3.0% | -23.1% | 6.8% | 2.24µM* | 6.5 | 13.5%
Cc1nc2c(sc(=S)n2Cc2ccco2)c(=O)n1CC(=O)Nc1cc(F)ccc1F | -9.8% | -13.9% | -4.4% | 1.41µM* | -11.7 | 0.4%

Screening data: PubChem, National Center for Advancing Translational Sciences (NCATS)
